These results are taken from PubChem BioAssay (NCI).

This is part of a sample that, as a whole, favours compounds with a hit. Of some 83,000 tested, about 20% had one in any assay.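 The test compound was applied at a single concentration to cells in 96-well plates for 48 hours, and percent growth was recorded.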 Values without a mark were called inactive. Activity calls are given as the source filed them. How the source made its calls: active means growth percent below 10; inactive means the rest.

What all share (assay): NCI-60 one-dose screen, 48 h (100 = growth as untreated, 0 = no growth, -100 = all killed)
Settings in all cases: 10 µM

Assay [1] relates to T-47D breast.
For assay [2], the system named is BT-549 breast.
Assay [3] relates to MDA-MB-435 melanoma.
In assay [4] the test system is SW-620 colon.
Assay [5] relates to MCF7 breast.
The test system of assay [6] is HCT-116 colon.
Assay [7] deals with HCC-2998 colon.
Assay [8] deals with KM12 colon.

Turning to `Cc1ccc(/C=C/C(=O)C(=O)/C=C/c2ccc(C)cc2)cc1`, the growth in assay [1] was 92.4%; in assay [2], 95.3%; in assay [3], 76.9%; in assay [4] it was 100%; in assay [5], 23.8%; in assay [6] it was -36.8% (active). Moreover, the values for the growth in assay [7] and in assay [8] were 110% and 93.8%, respectively.

On to `CC(C)(O)CCl`, for which the growth was 116% in assay [1]; 116% in assay [2]; 102% in assay [3]; 99.5% in assay [4]; 100% in assay [5]; 110% in assay [6]. Besides, the results for the growth in assay [7] and in assay [8] were 109% and 107%, respectively.

As to `CN(C)c1ccc(/C=N/NC(=O)c2cccc3ccccc23)c(Cl)c1`, the growth is 25.4% in assay [1]; 45.3% in assay [2]; -22.1% (active) in assay [3]; 24.2% in assay [4]; 15.1% in assay [5]; 31% in assay [6]. The results for the growth in assay [7] and in assay [8] were 61.2% and 22.7%, respectively.

As for `COc1cc(C(=O)N2CCN(c3cc4c(cc3F)c(=O)c(C(=O)NO)cn4C3CC3)CC2)cc(OC)c1OC`, the growth is 82.7% in assay [1]; 105% in assay [2]; 105% in assay [3]; 99% in assay [4]; 99% in assay [5]; 105% in assay [6]. Besides, the growth in assay [7] is 110%; in assay [8], 104%.

For the compound `CCc1cc(Cl)c(OC)c(C(=O)NCC2CCCN2CC)c1O` (stereo not given), the growth was 80.9% in assay [1]; 89.2% in assay [2]; 92.7% in assay [3]; 91.7% in assay [4]; 95.8% in assay [5]; 88.5% in assay [6]. In addition, the growth was 96.4% in assay [7] and 101% in assay [8].

On to `CC[C@@H](C(=O)[C@@H](C)[C@@H](O)[C@H](C)[C@@H]1O[C@@H]([C@@H](CC)C(=O)O)CC[C@@H]1C)C1O[C@]2(C=CC(=O)[C@]3(CC[C@@](C)([C@H]4CC[C@](O)(CC)[C@H](C)O4)O3)O2)[C@H](C)C[C@@H]1C` (stereo not given in full), for which the growth is 26.1% in assay [1]; 34.2% in assay [2]; 21% in assay [3]; 35.2% in assay [4]; 11.2% in assay [5]; 32.6% in assay [6]. Besides, the growth is 36.1% in assay [7] and 36% in assay [8].

Regarding `COc1ccc2nc(Cl)c(Cn3nnc(Cc4ccccc4)n3)cc2c1`, the growth in assay [1] is 2.44% (active); in assay [2] it was 20.3%; in assay [3], 29.3%; in assay [4], 66.4%; in assay [5] it was 27.9%; in assay [6], 29.2%. Besides, the growth in assay [7] is 59%; in assay [8], 36.5%.

`C(=N\Nc1ncnc2sc3c(c12)CCNC3)/c1cccc2ccccc12`: the growth was 103% in assay [1]; 92.5% in assay [2]; 97.7% in assay [3]; 2.91% (active) in assay [4]; 37.8% in assay [5]; 8.77% (active) in assay [6]. Moreover, the growth in assay [7] was 92.6%; in assay [8], 82.4%.

Consider `O=S(=O)(NCCCNc1nccc(-c2cn(-c3ccccc3)nc2-c2ccc(Cl)c(O)c2)n1)c1ccccc1`, for which the growth in assay [1] was 42.9%; in assay [2], 75.9%; in assay [3], 68.7%; in assay [4] it was 102%; in assay [5], 33%; in assay [6] it was 53.1%. Further, the growth in assay [7] is 91.6%; in assay [8], 56.7%.

With `CC(=O)Nc1ccc(S(=O)(=O)c2ccnc3cc(Cl)ccc23)cc1`, the growth in assay [1] was 72.5%; in assay [2], 94.9%; in assay [3] it was 73.9%; in assay [4], 81.8%; in assay [5], 57.8%; in assay [6], 78.7%. Besides, the growth in assay [7] is 100%; in assay [8], 90.1%.

In the case of `O=C(O)COc1c(Cl)cc([N+](=O)[O-])cc1Cl`, the growth was 108% in assay [1]; 90% in assay [2]; 105% in assay [3]; 110% in assay [4]; 94.7% in assay [5]; 83.4% in assay [6]. Also, the growth was 101% in assay [7] and 98.1% in assay [8].

Take `COc1cc2c3c(n([C@@H]4CCOC4)c(=O)c2cc1OC)-c1cc2c(cc1C3=O)OCO2`: the growth in assay [1] was 21.7%; in assay [2], 46.2%; in assay [3], 62.7%; in assay [4] it was 50.2%; in assay [5], 13.5%; in assay [6], 27.1%. In addition, the growth in assay [7] was 70.9%; in assay [8], 62.4%.

For `O=C1OC(C(Cl)(Cl)Cl)OC1C(Cl)(Cl)Cl` (stereo not given), the growth in assay [1] is 122%; in assay [2], 109%; in assay [3], 94.7%; in assay [4], 125%; in assay [5], 114%; in assay [6], 105%. The growth in assay [7] was 111%; in assay [8] it was 101%.

`CCOC(=O)c1sc2ncnc(Nc3ccc4c(cnn4C(=O)Nc4ccc(C)c(Cl)c4)c3)c2c1C`: the growth in assay [1] was 101%; in assay [2], 102%; in assay [3], 100%; in assay [4] it was 102%; in assay [5] it was 87.8%; in assay [6], 88.9%. Besides, the growth is 94.1% in assay [7] and 95.4% in assay [8].

For the compound `COc1cc2cc(Oc3ccc(NC(=O)Nc4ccc(Cl)c(Cl)c4)cc3)c(C)nc2cc1OC`, the growth in assay [1] was 60.9%; in assay [2], 28.1%; in assay [3], 12.3%; in assay [4], 23.4%; in assay [5] it was 13.8%; in assay [6], 10.5%. For the same compound, the growth in assay [7] is 37.6%; in assay [8], 13.9%.
